Data as given in PubChem BioAssay (Tox21).
Several values for one entry are separate records, joined by “and”; a condition that tells them apart may be missing. Identical values can stand only once. Inconclusive results are not listed. A structure can be active in one record and inactive in another. Activity calls are given as the source filed them. Unless noted, the call rests on the fitted dose curve; in most records, active means well fitted curve in the direction sought with a large enough effect in the repeat runs; inconclusive means weak or mixed curves; inactive means no such curve, though single readings can be large; an effect the other way counts as inactive or inconclusive.

Experiments:
[1] = qHTS assay to identify small molecule antagonists of the retinoid acid receptor (RAR) signaling pathway - cell viability counter screen (AID 1159551); further: nearly all actives have a fitted effect of over 35% in size
In short: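 C3RL4 cells were seeded overnight at 37 C, then treated with compounds plus 1 uM (final) retinol for 6 h at 37 C. Viability was read as ATP by CellTiter-Glo luminescence after 30 min at room temperature.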

[2] = qHTS assay to identify small molecule antagonists of the estrogen related receptor (ERR) signaling pathway from Tox21 library - cell viability counter screen (AID 1224834); further: nearly all actives have a fitted effect of over 30% in size
In short: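 ERR reporter cells were plated 6 h before compound addition, then exposed to test compounds in DMSO for 17.5 h at 37 C. Viability was read as CellTiter-Fluor fluorescence after a 30-minute incubation at 37 C.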

[3] = target: Luciferin 4-monooxygenase (Photinus pyralis) (UniProt P08659); assay: qHTS assay to identify small molecule inhibitors of firefly luciferase (AID 1224835); further: nearly all actives have a fitted effect of over 25% in size; further: potency means the concentration at half of the fitted maximal effect
Chain of Luciferin 4-monooxygenase (Photinus pyralis) (P08659 whole entry, looked up): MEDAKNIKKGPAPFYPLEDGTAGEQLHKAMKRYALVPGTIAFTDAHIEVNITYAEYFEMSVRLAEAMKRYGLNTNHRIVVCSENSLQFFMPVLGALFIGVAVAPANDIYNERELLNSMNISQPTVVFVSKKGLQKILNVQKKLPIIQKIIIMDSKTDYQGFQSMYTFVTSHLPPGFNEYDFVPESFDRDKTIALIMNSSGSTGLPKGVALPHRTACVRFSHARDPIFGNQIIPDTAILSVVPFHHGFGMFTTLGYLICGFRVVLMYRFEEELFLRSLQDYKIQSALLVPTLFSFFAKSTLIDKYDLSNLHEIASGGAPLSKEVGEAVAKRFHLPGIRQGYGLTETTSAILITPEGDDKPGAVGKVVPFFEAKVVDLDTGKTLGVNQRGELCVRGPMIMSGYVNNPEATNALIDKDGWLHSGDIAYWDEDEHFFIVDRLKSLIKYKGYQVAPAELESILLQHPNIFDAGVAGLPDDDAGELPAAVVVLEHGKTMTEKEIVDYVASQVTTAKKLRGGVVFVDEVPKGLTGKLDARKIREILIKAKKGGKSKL
In short: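 Quantitative HTS format; KM concentrations of both substrates. Purified P. pyralis FLuc activity quantified from luminescence images.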

[4] = qHTS assay to identify small molecule agonists of the constitutive androstane receptor (CAR) signaling pathway - cell viability counter screen (AID 1224836); further: series mostly up to about 92 µM; nearly all actives have a fitted effect of over 45% in size
In short: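 HepG2 cells stably carrying hCAR and a CYP2B6-2.2kb reporter; 15-concentration compounds plus PK11195 (final 0.75 uM), 23 hr at 37 C/5% CO2. Viability read by CellTiter-Fluor fluorescence.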

[5] = qHTS assay to identify small molecule antagonists of the constitutive androstane receptor (CAR) signaling pathway - cell viability counter screen (AID 1224837); further: series mostly up to about 92 µM; nearly all actives have a fitted effect of over 45% in size
In short: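 HepG2 cells stably expressing hCAR and a CYP2B6-2.2kb reporter were plated and pre-incubated 4 hr at 37 C/5% CO2, then given compounds at 15 concentrations plus 50 nM CITCO (final). After 23 hr, viability was read by CellTiter-Fluor fluorescence.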

[6] = target: Nuclear receptor subfamily 1 group I member 3 (Homo sapiens) (UniProt Q14994); assay: qHTS assay to identify small molecule antagonists of the constitutive androstane receptor (CAR) signaling pathway (AID 1224838); further: nearly all actives have a fitted effect of over 40% in size
Chain of Nuclear receptor subfamily 1 group I member 3 (Homo sapiens) (Q14994 whole entry, looked up): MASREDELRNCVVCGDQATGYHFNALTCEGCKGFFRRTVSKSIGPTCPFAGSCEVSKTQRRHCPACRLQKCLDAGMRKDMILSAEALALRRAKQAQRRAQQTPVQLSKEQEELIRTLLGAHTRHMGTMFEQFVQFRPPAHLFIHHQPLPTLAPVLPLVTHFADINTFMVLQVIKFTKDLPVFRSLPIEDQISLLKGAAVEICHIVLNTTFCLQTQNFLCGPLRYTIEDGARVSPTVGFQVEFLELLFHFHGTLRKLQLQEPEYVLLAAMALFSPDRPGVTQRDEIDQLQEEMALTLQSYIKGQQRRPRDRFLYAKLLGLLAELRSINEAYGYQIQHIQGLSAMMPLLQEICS
In short: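 HepG2 cells stably co-transfected with hCAR and a CYP2B6-2.2kb luciferase reporter were seeded 4 h before compound addition at 15 concentrations. Cells were stimulated with 50 nM CITCO (final) for 24 h at 37 C; luciferase luminescence was then read.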

[7] = target: Nuclear receptor subfamily 1 group I member 3 (Homo sapiens) (UniProt Q14994); assay: qHTS assay to identify small molecule agonists of the constitutive androstane receptor (CAR) signaling pathway (AID 1224839); further: nearly all actives have a fitted effect of over 15% in size; further: potency means the concentration at half of the fitted maximal effect
In short: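 HepG2 cells stably co-transfected with hCAR and a CYP2B6-2.2kb luciferase reporter; compounds at 15 concentrations with 0.75 uM PK11195 present. After 24 hr at 37 C, luciferase read by ONE-Glo luminescence.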

[8] = qHTS assay to identify small molecule antagonists of the estrogen related receptor signaling pathway with the pleiotropic PPARgamma coactivator (PGC) from Tox21 10K library - cell viability counter screen (AID 1224840; active means well fitted cell-killing curve with a large enough effect in the repeat runs, not every such curve was filed as active; further: nearly all actives have a fitted effect of over 40% in size)
In short: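 PGC/ERR cells were seeded at 2,000 cells/well and left 6 hours at 37 C/5% CO2 before pin-tool addition of compounds in DMSO. After 17.5 hours at 37 C, CellTiter-Fluor was added and fluorescence read 30 minutes later.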

[9] = qHTS assay to identify small molecule agonists of the RXR signaling pathway - cell viability counter screen (AID 1159529); further: series mostly up to about 77 µM; nearly all actives have a fitted effect of over 50% in size
In short: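 RXR-alpha-UAS-bla HEK 293T cells in medium with 2% charcoal-stripped FBS were pre-incubated 5 hr, then compound-treated 16 hr at 37 C. Viability was read by CellTiter-Glo luminescence in the same wells as the beta-lactamase assay, with tetraoctyl ammonium bromide as positive control.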

[10] = qHTS assay to identify small molecule antagonists of the retinoic acid receptor (RAR) signaling pathway (AID 1159552; further: nearly all actives have a fitted effect of over 50% in size)
In short: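 Retinol signaling pathway inhibitors screened in C3RL4 RARE-luciferase reporter cells seeded overnight at 37 C, then compounds added with 1 uM (final) retinol as pathway substrate. After 6 hr at 37 C, luciferase luminescence read after 30 min at room temperature.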

[11] = qHTS assay to identify small molecule agonists of the retinoic acid receptor (RAR) signaling pathway (AID 1159553); further: potency means the concentration at half of the fitted maximal effect
In short: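 C3RL4 cells carrying a RARE luciferase reporter were plated overnight at 37 C, then exposed to compounds in DMSO for 6 hr at 37 C and 5% CO2. Luminescence was read 30 min after luciferase reagent addition at room temperature.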

[12] = qHTS assay to identify small molecule antagonists of the estrogen related receptor signaling pathway with the pleiotropic PPARgamma coactivator (PGC) from Tox21 10K library (AID 1224841; call rule not given here; further: series mostly up to about 92 µM; actives are mostly falling curves and most rising ones were filed inactive; nearly all actives have a fitted effect of over 50% in size)
In short: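 PGC/ERR reporter cells were seeded at 2,000 cells/well and held 6 hours at 37 C/5% CO2 before pin-tool addition of compounds in DMSO. After 18 hours at 37 C, One-Glo was added and luminescence read after 30 minutes at room temperature.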

[13] = qHTS assay to identify small molecule agonists of the estrogen related receptor signaling pathway with the pleiotropic PPARgamma coactivator (PGC) from Tox21 10K library (AID 1224842); further: nearly all actives have a fitted effect of over 15% in size
In short: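 PGC/ERR reporter cells (NTP line) were seeded 2,000 per well, rested 6 h at 37 C/5% CO2, then pin-dosed with compounds in DMSO for 18 h at 37 C; luciferase read by One-Glo luminescence after 30 min at room temperature.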

[14] = qHTS assay to identify small molecule antagonists of the estrogen related receptor (ERR) signaling pathway - cell viability counter screen (AID 1224818);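 further: series mostly up to about 46 µM; viability measured after 17.5 h of compound exposure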
In short: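 ERR reporter cells plated 6 h at 37 C/5% CO2, then compounds in DMSO pin-transferred and incubated 17.5 h at 37 C. Viability read as CellTiter-Fluor fluorescence after 30 min at 37 C.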

[15] = qHTS assay to identify small molecule antagonists of the estrogen related receptor signaling pathway with the pleiotropic PPARgamma coactivator (PGC) cell viability counter screen (AID 1224822; further: series mostly up to about 46 µM)
In short: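 PGC/ERR cells were seeded at 2,000 cells/well, rested 6 h at 37 C/5% CO2, then given compounds in DMSO by pin tool and incubated 17.5 h at 37 C. Viability came from CellTiter-Fluor fluorescence after 30 min.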

Measured: Potency

COc1cc(OC)c(C(=O)CCCN2CCCC2)c(OC)c1
inactive: [1] | [2] | [3] | [4] | [5] | [6] | [7] | [8]

C=CCc1ccc(OC)c(OC)c1
inactive: [9] | [1] | [2] | [3] | [4] | [5] | [8]

CCCCCCCCCCCC(=O)OC
not listed: [10] | [11] | [12] | [13] | [14] | [15]
inactive: all other assays above

O=C(O)CCCCCCCCC(=O)O
not listed: [9] | [14] | [15]
inactive: all other assays above

Cc1ccc2ncccc2c1
not listed: [14] | [15]
inactive: all other assays above

O=C(OCC1CCC2OC2C1)C1CCC2OC2C1 (centres undefined)
not listed: [12] | [13] | [14] | [15]
inactive: all other assays above

O=S(=O)(O)c1ccccc1
not listed: [3] | [6] | [7] | [14] | [15]
inactive: all other assays above

CC(=O)OCc1ccco1
not listed: [14] | [15]
inactive: all other assays above

CCNc1ccccc1
28.8 µM (active) and inactive: [3]
not listed: [9] | [12] | [13] | [14] | [15]
inactive: all other assays above

CCCCCCCCCCO
not listed: [6] | [7] | [12] | [13] | [14] | [15]
inactive: all other assays above

Cc1ccc(S(=O)(=O)N=C=O)cc1
not listed: [6] | [7] | [14] | [15]
inactive: all other assays above

CCOC(=O)n1ccn(C)c1=S
not listed: [6] | [7] | [12] | [13] | [14] | [15]
inactive: all other assays above

C[C@]12CCC(=O)C=C1CC[C@@H]1[C@@H]2[C@@H](O)C[C@@]2(C)[C@H]1CC[C@]2(O)C(=O)CO
not listed: [6] | [9] | [12] | [13]
inactive: all other assays above

O=C(O)Cn1c(=O)n(Cc2ccc(Br)cc2F)c(=O)c2ccc(Cl)cc21
not listed: [14] | [15]
inactive: all other assays above

CC(=O)OCc1ccccc1
not listed: [6] | [7] | [12] | [13] | [14] | [15]
inactive: all other assays above

NCCNCCN
not listed: [9] | [14] | [15]
inactive: all other assays above

c1ccc(Oc2ccccc2)cc1
not listed: [12] | [13] | [14] | [15]
inactive: all other assays above

Nc1ccc(Cl)c(N)c1
active: [11] 68.6 µM
inactive: [9] | [1] | [10] | [3] | [4] | [5] | [8]

CN/C(=C\[N+](=O)[O-])NCCSCc1csc(CN(C)C)n1
inactive: [9] | [1] | [2] | [4] | [5] | [6] | [7] | [8]

O=C(O)c1ccccc1C(=O)O
not listed: [12] | [13] | [14] | [15]
inactive: all other assays above

CCCCCCO
not listed: [9] | [12] | [13] | [14] | [15]
inactive: all other assays above

Clc1ccccn1
not listed: [6] | [7] | [12] | [13] | [14] | [15]
inactive: all other assays above

CCO[Si](CCCN)(OCC)OCC
not listed: [10] | [11] | [14] | [15]
inactive: all other assays above

CCCOC(=O)c1ccccc1
not listed: [10] | [11] | [14] | [15]
inactive: all other assays above

O=C1CCCC1
not listed: [6] | [7] | [14] | [15]
inactive: all other assays above

CN1C(=O)CC[C@H]1c1cccnc1
not listed: [10] | [11] | [12] | [13]
inactive: all other assays above

O=C1C(c2[nH]c3ccccc3c2O)=Nc2ccccc21
not listed: [14] | [15]
inactive: all other assays above

OCc1ccccc1
not listed: [9] | [14] | [15]
inactive: all other assays above

CNC(=O)Oc1ccc2c(c1)[C@]1(C)CCN(C)[C@@H]1N2C
not listed: [10] | [11] | [12] | [13]
inactive: all other assays above

COc1ccc(C)cc1N
not listed: [7] | [9] | [12] | [13] | [14] | [15]
inactive: all other assays above

O=C(O)c1cc2ccccc2cc1O
active: [3] 35.3 µM and 31.7 µM | [7] 43.3 µM
not listed: [9] | [14] | [15]
inactive: all other assays above

CC(O)CC(C)(C)O (centres undefined)
not listed: [6] | [7] | [12] | [13] | [14] | [15]
inactive: all other assays above

CCOC(=O)c1ccc(N)cc1
inactive: [9] | [1] | [10] | [4] | [5] | [6] | [7] | [8]

CC1(C)NC(=O)NC1=O
not listed: [14] | [15]
inactive: all other assays above

CC(C)=CCl
not listed: [9] | [10] | [12] | [13] | [14] | [15]
inactive: all other assays above
